Data taken from PubChem BioAssay (EPA / NIEHS).
The source made the active and inactive calls. The calls were made as follows: active = hit-call score of the fitted dose curve at least 0.9, where 1 is the maximum; inactive = score below 0.9.

Test: APR_HepG2_NuclearSize_72hr: Apredica 72-hour HepG2 Assay for Nuclear Size (AID 2282925)
Details: high-content imaging, actives raise or lower the signal
Description: APR_HepG2_72hr is a cell-based, multiplexed-readout assay that uses HepG2, a human liver cell line, with measurements taken at 72 hours after chemical dosing in a 384-well plate.APR_HepG2_NuclearSize_72hr is one of 10 assay component(s) measured or calculated from the APR_HepG2_72hr assay. It is designed to make measurements of cell phenotype, a form of morphology reporter, as detected with fluorescence intensity signals by HCS Fluorescent Imaging technology.Data from the assay component APR_HepG2_NuclearSize_72hr was analyzed into 1 assay endpoint. This assay endpoint, APR_HepG2_NuclearSize_72hr, was analyzed with bidirectional fitting relative to DMSO as the negative control and baseline of activity. Using a type of morphology reporter, measures of all nuclear dna for gain or loss-of-signal activity can be used to understand the signaling at the nuclear-level. Furthermore, this assay endpoint can be referred to as a primary readout, because this assay has produced multiple assay endpoints where this one serves a signaling function. To generalize the intended target to other relatable targets, this assay endpoint is annotated to the cell morphology intended target family, where the subfamily is organelle conformation.
Cells were treated with dimethyl sulfoxide (DMSO) as a solvent control at a final concentration of 0.5% v/v or with compounds in DMSO with a resulting final DMSO concentration of 0.5% v/v. Compound treatment was done at concentrations of 0.39, 0.78, 1.56, 3.12, 6.24, 12.5, 25, 50, 100, and 200 uM in duplicate on each plate. Cells were treated with compounds for 1, 24, or 72 hr. Carbonyl […] m-chloro-phenylhydrazone (CCCP) and taxol were used as positive controls for mitochondrial function and cytoskeletal stability, respectively; DMSO served as the negative control for this experiment. Cells were fixed by the direct addition of 50 uL formaldehyde in Hank's Balanced Salt Solution (HBSS) to a final concentration of 3.7%. After incubation in the fixation medium for 30 min at room temperature (293-298 K), cells were rinsed twice with HBSS and treated with cell permeabilization buffer (16 uL of 0.5% Triton X-100) for 10 min at room temperature (293-298 K) before labeling. For mitochondrial membrane potential and mitochondrial measurements, pre-fixed cells were incubated with 50 uL of MitoTracker Red CMXRos (Invitrogen) at a concentration of 250 nM for 30 min before fixation. In the remaining cases, post-fixed cells were labeled by incubation with a multiplexed mixture of primary antibodies in HBSS for 60 min at room temperature (293-298 K) to detect immunoreactivity of c-Jun (1:500), phospho-histone H3 (1:100), phospho-histone H2A.x (1:200), p53 (1:400), alpha-tubulin (1:200) and Hoechst 33342 (2 ug/mL). Cells were labeled for multiplexed imaging on two separate plates: a) Hoechst 33342, MitoTracker Red, phospho-histone H3, and alpha-tubulin, and b) Hoechst 33342, phospho-histone H2A.x, and c-Jun. A final rinse with HBSS (50 uL) was performed before analysis. The primary and secondary antibodies for the proteins were phospho-histone H3 (rabbit anti-phospho-histone H3 and FITC-donkey anti-rabbit IgG), phospho-histone H2A.x (mouse anti-phospho-histone H2A.x and FITC-donkey anti-mouse IgG), c-Jun (rabbit anti-phospho-c-Jun and Cy3-donkey anti-rabbit IgG), p53 (sheep anti-p53 and Cy5-donkey anti-sheep IgG), alpha-tubulin (mouse anti-alpha-tubulin and Cy5-donkey anti-mouse IgG). These antibodies are available as the CellCiphr HepG2 assay kit (Millipore).Digital images of each well were captured using a Cellomics ArrayScan VTI (Thermo Scientific Cellomics) (0.8 NA objective, 0.63x optical coupler, and XF-93 filter set) at 20x magnification. The images were acquired using the autofocus feature of the ArrayScan instrument, which entails the following steps. First, the camera focuses on channel 1 (Hoechst 33342), where nuclei are identified. Second, a Z offset of 1 um is used for capturing mitochondria (MitoTracker Red). […]

Row | SMILES | outcome
1 | CCOC(=O)CC(SP(=S)(OC)OC)C(=O)OCC (stereo not given) | inactive
2 | COC(=O)c1ccccc1C(=O)OC | inactive
3 | Cc1c(F)c(F)c(COC(=O)C2C(/C=C(\Cl)C(F)(F)F)C2(C)C)c(F)c1F (stereo not given) | inactive
4 | Fc1ccc(Oc2ccnc3cc(Cl)cc(Cl)c23)cc1 | inactive
5 | CCCCNC(=O)OCC#CI | inactive
6 | O=C(O)c1nc(Cl)ccc1Cl | inactive
7 | CON(C)C(=O)Nc1ccc(Cl)c(Cl)c1 | inactive
8 | CCOc1cc(Oc2ccc(C(F)(F)F)cc2Cl)ccc1[N+](=O)[O-] | inactive
9 | COC(=O)N(OC)c1ccccc1COc1ccn(-c2ccc(Cl)cc2)n1 | inactive
10 | COc1nc(NC(C)C)nc(NC(C)C)n1 | inactive
11 | COC(=O)C(C)Oc1ccc(Oc2ccc(Cl)cc2Cl)cc1 (stereo not given) | inactive
12 | OC(c1ccc(Cl)cc1)(c1cncnc1)c1ccccc1Cl (stereo not given) | inactive
13 | C=CCC1=C(C)C(OC(=O)C2C(C=C(C)C)C2(C)C)CC1=O (stereo not given) | inactive
14 | CCCC1COC(Cn2cncn2)(c2ccc(Cl)cc2Cl)O1 (stereo not given) | inactive
15 | Oc1ccccc1-c1ccccc1 | inactive
16 | CC(C)(C)c1ccc(CSc2cnn(C(C)(C)C)c(=O)c2Cl)cc1 | inactive
17 | C#CCOS(=O)OC1CCCCC1Oc1ccc(C(C)(C)C)cc1 (stereo not given) | inactive
18 | CCc1nn(C)c(C(=O)NCc2ccc(C(C)(C)C)cc2)c1Cl | inactive
19 | COP(N)(=O)SC (stereo not given) | inactive
20 | O=C(Nc1ccccc1)Nc1ccnc(Cl)c1 | inactive

Row | SMILES | outcome
21 | CO/C=C(/C(=O)OC)c1ccccc1Oc1cc(Oc2ccccc2C#N)ncn1 | inactive
22 | CCON=C(CC)C1=C(O)CC(c2c(C)cc(C)cc2C)CC1=O (stereo not given) | inactive
23 | N#Cc1nn(-c2c(Cl)cc(C(F)(F)F)cc2Cl)c(N)c1S(=O)C(F)(F)F (stereo not given) | inactive
24 | COC(=O)C=C(C)OP(=O)(OC)OC | inactive
25 | CN(C)C(=S)SSC(=S)N(C)C | inactive
26 | CC(C)Oc1cc(-n2nc(C(C)(C)C)oc2=O)c(Cl)cc1Cl | inactive
27 | N#CC(CCc1ccc(Cl)cc1)(Cn1cncn1)c1ccccc1 (stereo not given) | inactive
28 | CC(C)C1(C)N=C(c2nc3ccccc3cc2C(=O)O)NC1=O (stereo not given) | inactive
29 | CC1COC(Cn2cncn2)(c2ccc(Oc3ccc(Cl)cc3)cc2Cl)O1 (stereo not given) | inactive
30 | COc1nc(C)nc(NC(=O)NS(=O)(=O)c2ccccc2Cl)n1 | inactive
31 | CC(Oc1ccc(Cl)cc1Cl)C(=O)O (stereo not given) | inactive
32 | O=C(O)COc1nc(Cl)c(Cl)cc1Cl | inactive
33 | COc1nc(C)nc(NC(=O)NS(=O)(=O)c2ccccc2CCC(F)(F)F)n1 | inactive
34 | C=CC1(C)OC(=O)N(c2cc(Cl)cc(Cl)c2)C1=O (stereo not given) | inactive
35 | CS/C(C)=N/OC(=O)N(C)SN(C)C(=O)O/N=C(\C)SC | inactive
36 | Cc1ccc(-c2c(Cl)nc(C#N)n2S(=O)(=O)N(C)C)cc1 | inactive
37 | CCOC(=O)C(Cl)Cc1cc(-n2nc(C)n(C(F)F)c2=O)c(F)cc1Cl (stereo not given) | inactive
38 | CCCCNC(=O)n1c(NC(=O)OC)nc2ccccc21 | inactive
39 | C=CCC1=C(C)[C@@H](OC(=O)[C@@H]2[C@@H](C=C(C)C)C2(C)C)CC1=O | inactive
40 | CC1=C(C(=O)Nc2ccccc2)SCCO1 | inactive
